Experimental data published in PubChem BioAssay (NCI).
Values joined by “and” are separate entries in the source; they are usually repeats but may differ in a detail not shown here. Equal values may be shown once. Compounds without any hit were thinned out: in the full panel of roughly 83,000, 20% have a hit.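 Growth was measured after 48 h exposure to one concentration of compound in 96-well plates. Values under 10 count as active.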 Values without a mark were called inactive. Active and inactive are the calls of the source.

Test system: MDA-MB-468 breast
Test: NCI-60 one-dose screen, 48 h (100 = growth as untreated, 0 = no growth, -100 = all killed)
Details: 10 µM unless noted

Structure (SMILES)	growth
CN(C)CC(O)c1ccc2cc(Br)c3ccccc3c2c1 (stereo not given)	-0.132% (active)
NS(=O)(=O)c1cccc(Nc2nc(SCC(=O)c3ccc([N+](=O)[O-])cc3)nc3ccccc23)c1	0.252% (active)
Cc1ccc(C2SCC(=O)N2Cc2ccccc2)cc1 (stereo not given)	87.3%
Clc1cccc(/C=N/Nc2nc(N/N=C/c3cccc(Cl)c3Cl)nc(N3CCCCC3)n2)c1Cl	92.8%
C=CCn1c(SCC(=O)c2ccccc2)nnc1-c1c[nH]c2ccccc12	87.7%
O=c1ccc2ccccc2o1	114%
COC1C[C@H](O[C@@H]2C[C@H](O[C@@H]3C[C@H](O[C@@H]4C(=O)c5c(cc6cc(O[C@H]7C[C@@H](O[C@H]8C[C@@H](O)[C@H](O)C(C)O8)[C@H](O)C(C)O7)c(C)c(O)c6c5O)C[C@H]4C(OC)C(=O)[C@@H](O)[C@@H](C)O)OC(C)[C@H]3O)OC(C)[C@@H]2O)OC(C)[C@@H]1O (stereo not given in full)	-55% (active)
CC(=O)c1sc(Nc2cccc(Nc3nc(C)c(C)s3)c2)nc1C	55%
CC1(C)N=C(N)N=C(N)N1c1cccc(CCc2ccccc2)c1	16.6%
Nc1ncc(-c2ccc3ncnc(Nc4cccc(Cl)c4)c3c2)cn1	-26.4% (active)
NCCOc1ncccc1/C=C1\C2C=CC=CC2C2C=CC(F)=CC12 (stereo not given)	-7.18% (active)
O=C(/C=C/c1csc(Br)n1)NO	19%
CC(=O)Nc1cccc2c1CCCC2	100% and 91.1%
CN1CCN(CCNC(=O)c2cccc(CN3c4cccc5c4C(=Cc4cccnc43)N(C)C5=O)c2)CC1	24.4%
Brc1ccc2[nH]cc(-c3nc(-c4c[nH]c5ccncc45)cs3)c2c1	-71.4% (active)
Cn1c(SCC(=O)c2cccs2)nc2ccccc2c1=O	68.7%
C=CCn1c2ccccc2c2c3c(c4c5ccccc5n(CC=C)c4c21)C(=O)N(O)C3=O	24%
CC(=O)OC(c1ccccc1)C1CCOC1=O (stereo not given)	80.8%
COC(=O)Nc1ccc(-c2nc(-c3cccc(OC)c3)c(-c3ccnc(Br)c3)[nH]2)cc1	39.1%
O=c1c2ccccc2c(Br)c(Br)c2ccccc12	8.15% (active)

Structure (SMILES)	growth
COc1cc(OC)c2c(=O)c(O)c(-c3ccccc3)oc2c1	75.5%
O=C(Nc1ccncc1)C(=O)c1cn(S(=O)(=O)c2ccc(F)cc2)c2ccccc12	14.9%
CN1/C(=C\C(I)C(I)C2=[N+](C)c3ccccc3C2(C)C)C(C)(C)c2ccccc21 (stereo not given)	-17.6% (active)
COc1cc(/C=C/C(=O)N2CCC=CC2=O)cc(OC)c1OC	22.7%
CCN1C(=S)N(CC)C2Nn3c(s/c(=C4\C(=O)N(C)c5ccccc54)c3=O)=NC21 (stereo not given)	11.7%
CC/C(Cc1ccccc1)=C(/c1ccc(O)cc1)c1ccc(OCCN2CCCC2)cc1	-82.1% (active)
COC(=O)C1=C(C(=O)ON)C2C=CC1(C(Cc1ccccc1)Nc1ccccc1)O2 (stereo not given)	-45% (active)
OCc1cccnc1	102%
COc1ccc(-c2nn(-c3ccccc3)cc2/C=C/C(=O)c2ccc(NC(=O)CCCCCCC(=O)NO)cc2)cc1	92.8%
CCOC(=O)Nc1ccc2c(c1)C(=O)N(CC)c1ccccc1O2	-3.61% (active)
COc1ccc(C(c2cc(OC)c(OC)c(OC)c2)N2CCCCC2)cc1 (stereo not given)	9.32% (active)
O=C1CC(=O)OC(c2ccc([N+](=O)[O-])cc2)O1	-49.7% (active)
COC(=O)c1cccc(NC(=O)c2ccc(-c3cccc(N)c3)o2)c1	99.7%
COc1ccccc1/C=C1\Oc2cc(OCCCN3CCCC3)ccc2C1=O	85.9%
Fc1ccc(-c2cnc3nonc3n2)c(F)c1	73.3%
CCCCCC1CCCCN1C(=O)OCC (stereo not given)	150%
C[N+]1(CC2CO2)CCCCCC1 (stereo not given)	103%
FC(F)(F)c1ccc(-c2cnc(-n3cc(COCCN4CCCCC4)nn3)nc2NC2CCCCCC2)cc1	16.1%
COc1ccc(C(=O)N=Nc2c(O)n(C)c3ccccc23)cc1	95.2%
CSc1nc2ccc(C)cc2cc1/C=N/O	101%
